Results on 9 compounds are retold here after PubChem BioAssay (EPA / NIEHS).

The target of experiment [1] is Nucleoli Translocation, AR (gene 367) (UniProt P10275). The experiment is described as follows: UPITT_HCI_U2OS_AR_TIF2_Nucleoli_Antagonist: University of Pittsburgh U2OS Androgen Receptor-Transcriptional Intermediary Factor 2 (AR-TIF2) Antagonism High Content Imaging Assay for Nucleoli Translocation (AID 2283997; active = hit-call score of the fitted dose curve at least 0.9, where 1 is the maximum). The gist of the method: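 An antagonist-mode imaging screen: engineered U2OS (AR-RFP, TIF2-GFP) exposed to 20 uM compound, 0.2% DMSO. Activity reflects nucleolar red fluorescence change relative to DHT baseline.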

Experiment [2] has the same target. The experiment is described as follows: UPITT_HCI_U2OS_AR_TIF2_Nucleoli_Agonist: University of Pittsburgh U2OS Androgen Receptor-Transcriptional Intermediary Factor 2 (AR-TIF2) Agonism High Content Imaging Assay for Nucleoli Translocation (AID 2283998; active = hit-call score of the fitted dose curve at least 0.9, where 1 is the maximum). The gist of the method: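 U2OS cells expressing RFP-tagged human AR and GFP-tagged TIF2; red fluorescence in nucleoli quantified by high-content imaging. Primary screen at 20 uM final (0.2% DMSO); concentration-response 0.195–50 uM (0.5% DMSO), fitted upward versus DMSO.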

Experiment [3] addresses Ratio of Nucleoli Translocation and Cytoplasm, AR (gene 367) (UniProt P10275). The experiment is described as follows: UPITT_HCI_U2OS_AR_TIF2_Nucleoli_Cytoplasm_Ratio_Antagonist: University of Pittsburgh U2OS Androgen Receptor-Transcriptional Intermediary Factor 2 (AR-TIF2) Antagonism High Content Imaging Assay for Ratio of Nucleoli Translocation and Cytoplasm (AID 2283999; active = hit-call score of the fitted dose curve at least 0.9, where 1 is the maximum;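 also: antagonists lower the DHT-driven ratio of nucleolar to cytoplasmic red signal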). A digest of the protocol:
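Read-out is the ratio of nucleolar to cytoplasmic AR-RFP fluorescence, imaged by high-content microscopy in U2OS cells coexpressing TIF2-GFP. Single-point 20 uM screen, triplicate confirmation, then 0.195–50 uM dose response; activity referenced to DHT baseline.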

Experiment [4] is described as follows: CCTE_Shafer_MEA_acute_spike_number: CCTE's Neural Acute Assay for Total Number of Spikes, Shafer Lab (AID 2284008).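 As to AC50: curve fitted for decrease in spike count so AC50 reflects inhibitors.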 A digest of the protocol:
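Rat primary cortical neurons on 48-well MEA plates, DIV 13 or 15, at 37 C. 40 min baseline then 40 min with compound (0.03-40 uM); spikes detected at 8x rms noise, expressed as percent change from baseline.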

A short description of experiment [5]: CCTE_Shafer_MEA_acute_firing_rate_mean: CCTE's Neural Acute Assay for Mean Firing Rate, Shafer Lab (AID 2284009).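 Also: analyzed for loss of signal so actives lower firing rate relative to DMSO.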 A digest of the protocol:
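Spontaneous spiking of primary rat cortical networks, DIV 13/15, 37 C. Compound 0.03-40 uM, n ≥3 wells; 40 min baseline vs 40 min treated. Endpoint fitted in loss-of-signal direction against DMSO.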

Experiment [6] concerns the target Ratio of Nucleoli Translocation and Cytoplasm, AR (gene 367) (UniProt P10275). The experiment is described as follows: UPITT_HCI_U2OS_AR_TIF2_Nucleoli_Cytoplasm_Ratio_Agonist: University of Pittsburgh U2OS Androgen Receptor-Transcriptional Intermediary Factor 2 (AR-TIF2) Agonism High Content Imaging Assay for Ratio of Nucleoli Translocation and Cytoplasm (AID 2284000; active = hit-call score of the fitted dose curve at least 0.9, where 1 is the maximum;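 also: hits raise the red nucleolar to cytoplasm ratio above vehicle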). The gist of the method:
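Primary screen at 20 uM final (0.2% DMSO), then triplicate confirmation and dose-response from 0.195 to 50 uM final (0.5% DMSO). Cells: U2OS with AR-RFP and TIF2-GFP. Endpoint is the nucleoli/cytoplasm red-fluorescence ratio, gain-of-signal vs DMSO.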

A short description of experiment [7]: CCTE_Simmons_MITO_basal_resp_rate: CCTE's HepG2 Seahorse XF Respirometric Screening Assay at Basal Respiratory State, Simmons Lab (AID 2284001). To be noted: actives raise or lower the signal. A digest of the protocol: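 Readout is oxygen consumption rate after test compound injection, measured by Seahorse XF in HepG2 cells. Seven concentrations from 125 nM up to 100 uM final are tested, and activity in either direction is fitted against DMSO.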

The nature of experiment [8]: CCTE_Simmons_MITO_inhib_resp_rate: CCTE's HepG2 Seahorse XF Respirometric Screening Assay at Inhibited Respiratory State [full ETC block], Simmons Lab (AID 2284006). To be noted: actives raise or lower the signal. A digest of the protocol:
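OCR read-out in the inhibited phase following rotenone/antimycin A, after compound and FCCP injections, in HepG2 cells. Seven concentrations (125 nM to 100 uM final), three biological replicates, 6-min cycles over 72 min; DMSO baseline.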

A short description of experiment [9]: CCTE_Simmons_MITO_viability: CellTiter-Glo Viability Assessment for CCTE's HepG2 Seahorse XF Respirometric Screening Assay [post-hoc], Simmons Lab (AID 2284007; active = hit-call score of the fitted dose curve at least 0.9, where 1 is the maximum;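 as to AC50: cells exposed to chemical for 90 min before the ATP read; actives lower ATP signal relative to DMSO baseline meaning reduced viability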). The gist of the method:
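Luciferase-coupled ATP luminescence, single endpoint. HepG2, post-respirometry. Compound 125 nM–100 uM final, 7 conc., 90 min. n=3 biological, technical singles. DMSO vehicle/baseline; dichlone 10 nM–100 uM, 8 conc., as positive control.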

Experiment [10] can be described thus: CCTE_Harrill_HTTr_Viability_PRF_DMEM_6hr: (Pilot) CCTE's 6-hour Cell Viability Assessment for the High-Throughput Transcriptomics (HTTr) Platform, in MCF-7 cells cultured phenol red-free DMEM + 10% charcoal-stripped fetal bovine serum, Harrill Lab (AID 2283976). A digest of the protocol: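 Membrane integrity by high-content imaging of propidium iodide uptake, six hours after dosing with eight concentrations. Cells: MCF-7 grown in phenol red-free DMEM plus 10% charcoal-stripped serum; DMSO serves as baseline for bidirectional fits.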

The nature of experiment [11]: CCTE_Harrill_HTTr_Viability_PRF_DMEM_12hr: (Pilot) CCTE's 12-hour Cell Viability Assessment for the High-Throughput Transcriptomics (HTTr) Platform, in MCF-7 cells cultured in phenol red-free DMEM + 10% charcoal-stripped fetal bovine serum, Harrill Lab (AID 2283977). The gist of the method:
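Membrane integrity was scored via propidium iodide dye exclusion imaging, fitted in both directions relative to DMSO. Compounds ran as eight-point dilutions for 12 hours on MCF-7 grown in phenol red-free DMEM plus 10% charcoal-stripped serum.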

The nature of experiment [12]: TOX21_TR_RXR_BLA_Antagonist_Followup_viability: Viability Assessment in the Tox21 Thyroid Hormone Receptor beta Retinoid X Receptor alpha (RXRa) Antagonism Beta-lactamase (BLA) Follow-Up Assay (AID 2283979; active = hit-call score of the fitted dose curve at least 0.9, where 1 is the maximum). A digest of the protocol:
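RXRa-UAS-bla HEK293T cells seeded 2,500/well in phenol red-free DMEM with 2% charcoal-stripped FBS, attached 5 h, then exposed to compounds at 11 concentrations in triplicate for 16 h at 37C/5% CO2. Viability read by CellTiter-Glo ATP luminescence; bidirectional fit versus DMSO.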

Experiment [13] is described as follows: CCTE_Harrill_HTTr_Viability_PRF_DMEM_24hr: (Pilot) CCTE's 24-hour Cell Viability Assessment for the High-Throughput Transcriptomics (HTTr) Platform, in MCF-7 cells cultured in phenol red-free DMEM + 10% charcoal-stripped fetal bovine serum, Harrill Lab (AID 2283980). A digest of the protocol:
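Propidium iodide exclusion imaged at 24 h after dosing scores viability; cells were MCF-7 grown in phenol red-free DMEM plus 10% charcoal-stripped serum, tested in eight concentrations, fitted in both directions against DMSO.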

Experiment [14] in a line: CCTE_Harrill_HTTr_Apoptosis_DMEM_6hr: (Pilot) CCTE's 6-hour Apoptosis Assessment for the High-Throughput Transcriptomics (HTTr) Platform, in MCF-7 cells cultured in DMEM + 10% fetal bovine serum, Harrill Lab (AID 2283981). A digest of the protocol: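 MCF-7 cells grown in DMEM + 10% FBS were exposed for 6 hours to an eight-point dilution series. CellEvent Caspase 3/7 Green signal was imaged; activity fitted bidirectionally against DMSO.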

A short description of experiment [15]: CCTE_Harrill_HTTr_Apoptosis_DMEM_12hr: (Pilot) CCTE's 12-hour Apoptosis Assessment for the High-Throughput Transcriptomics (HTTr) Platform, in MCF-7 cells cultured in DMEM + 10% fetal bovine serum, Harrill Lab (AID 2283982). The gist of the method:
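Caspase-3/7 activity was measured by high-content imaging (CellEvent Caspase 3/7 Green) after a 12-hour exposure of MCF-7 cells grown in DMEM with 10% FBS. Eight-point concentration series, fitted bidirectionally against vehicle.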

Experiment [16] is described as follows: CCTE_Harrill_HTTr_Apoptosis_DMEM_24hr: (Pilot) CCTE's 24-hour Apoptosis Assessment for the High-Throughput Transcriptomics (HTTr) Platform, in MCF-7 cells cultured in DMEM + 10% fetal bovine serum, Harrill Lab (AID 2283983). The gist of the method:
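Caspase-3/7 activity read by high-content imaging (CellEvent Green reagent) 24 h after dosing. MCF-7 cells grown in DMEM with 10% FBS received an eight-point concentration series; fits were bidirectional versus DMSO.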

Experiment [17] can be described thus: CCTE_Harrill_HTTr_Apoptosis_PRF_DMEM_6hr: (Pilot) CCTE's 6-hour Apoptosis Assessment for the High-Throughput Transcriptomics (HTTr) Platform, in MCF-7 cells cultured phenol red-free DMEM + 10% charcoal-stripped fetal bovine serum, Harrill Lab (AID 2283984). The gist of the method: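 Caspase-3/7 activity (CellEvent Green) read by high-content imaging 6 h after dosing, eight concentrations. Cells: MCF-7, phenol red-free DMEM with 10% charcoal-stripped serum. Curves fit both directions against DMSO.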

A short description of experiment [18]: CCTE_Harrill_HTTr_Apoptosis_PRF_DMEM_12hr: (Pilot) CCTE's 12-hour Apoptosis Assessment for the High-Throughput Transcriptomics (HTTr) Platform, in MCF-7 cells cultured in phenol red-free DMEM + 10% charcoal-stripped fetal bovine serum, Harrill Lab (AID 2283985). A digest of the protocol: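 Caspase-3/7 activity by CellEvent Green high content imaging after 12 h compound exposure (eight concentrations) in MCF-7 grown in phenol red-free DMEM plus 10% charcoal-stripped serum; DMSO as baseline.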

Experiment [19] can be described thus: CCTE_Harrill_HTTr_Apoptosis_PRF_DMEM_24hr: (Pilot) CCTE's 24-hour Apoptosis Assessment for the High-Throughput Transcriptomics (HTTr) Platform, in MCF-7 cells cultured in phenol red-free DMEM + 10% charcoal-stripped fetal bovine serum, Harrill Lab (AID 2283986). A digest of the protocol:
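Eight concentrations tested for 24 h on MCF-7 grown in charcoal-stripped serum, phenol red-free DMEM. High content imaging of CellEvent Caspase 3/7 Green signal gives apoptosis read-out, fitted both ways relative to DMSO.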

A further experiment deals with DIO1 (gene 1733). Nature of the experiment: CCTE_GLTED_hDIO1: CCTE's human Deiodinase 1 (DIO1) Inhibition Assay, Great Lakes Toxicology and Ecology Division (GLTED) Lab (AID 2283987; active = hit-call score of the fitted dose curve at least 0.9, where 1 is the maximum;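 also: isolated human DIO1 enzyme in a cell-free setup rather than cells; enzyme activity read as free iodide liberated from substrate via Sandell-Kolthoff colorimetry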). A digest of the protocol:
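Cell-free human DIO1 enzyme incubated 3 h with test chemical; iodide freed from substrate then measured by Sandell-Kolthoff absorbance. Run in triplicate; loss of signal relative to DMSO taken as inhibition.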

Structures are written as SMILES. Records with an inconclusive call do not appear. Calls of active or inactive are those of the source. The calls were made as follows, unless noted: active = hit-call score of the fitted dose curve at least 0.9, where 1 is the maximum; inactive = score below 0.9.

Nucleoli Translocation, AR (gene 367), sequence (P10275 whole entry, looked up): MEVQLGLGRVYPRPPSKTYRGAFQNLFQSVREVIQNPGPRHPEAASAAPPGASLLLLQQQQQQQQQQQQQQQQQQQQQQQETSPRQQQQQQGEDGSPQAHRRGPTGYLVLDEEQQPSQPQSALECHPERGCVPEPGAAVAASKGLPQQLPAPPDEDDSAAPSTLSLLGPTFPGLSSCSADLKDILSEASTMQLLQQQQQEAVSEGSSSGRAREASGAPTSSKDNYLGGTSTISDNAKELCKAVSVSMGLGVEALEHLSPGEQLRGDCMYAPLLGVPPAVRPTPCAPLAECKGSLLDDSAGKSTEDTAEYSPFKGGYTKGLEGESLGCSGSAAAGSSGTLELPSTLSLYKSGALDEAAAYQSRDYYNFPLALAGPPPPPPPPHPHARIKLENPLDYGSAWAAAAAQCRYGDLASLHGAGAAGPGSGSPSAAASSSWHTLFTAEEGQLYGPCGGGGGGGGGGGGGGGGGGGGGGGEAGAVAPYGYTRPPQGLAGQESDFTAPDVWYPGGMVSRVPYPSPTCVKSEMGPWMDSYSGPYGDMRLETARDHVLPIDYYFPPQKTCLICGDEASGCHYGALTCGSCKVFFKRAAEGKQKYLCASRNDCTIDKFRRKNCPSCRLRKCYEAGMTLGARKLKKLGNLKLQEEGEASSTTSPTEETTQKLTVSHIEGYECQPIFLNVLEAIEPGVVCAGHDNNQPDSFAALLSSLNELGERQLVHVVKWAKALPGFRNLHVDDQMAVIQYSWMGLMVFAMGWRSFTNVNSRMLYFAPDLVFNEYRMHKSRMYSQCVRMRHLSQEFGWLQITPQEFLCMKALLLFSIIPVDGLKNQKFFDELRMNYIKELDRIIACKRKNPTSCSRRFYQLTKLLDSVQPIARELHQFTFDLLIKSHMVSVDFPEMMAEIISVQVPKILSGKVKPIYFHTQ
Ratio of Nucleoli Translocation and Cytoplasm, AR (gene 367), sequence (P10275 whole entry, looked up): as above

Take `CNC(=O)ON=C(SC)C(=O)N(C)C`: the call in [1], in [2], in experiment [3], in experiment [4] and in [5] was inactive.
Take `CCc1cccc(CC)c1N(COC)C(=O)CCl`: the concentration at half-maximal activity (AC50) in [1] is 20.1 µM (active); in experiment [3] it was 12.8 µM (active); in experiment [7], 36.6 µM (active). For the same compound, the outcome in [2], in experiment [6], in experiment [8] and in [9] was inactive.
`CON=C(C(=O)OC)c1ccccc1CON=C(C)c1cccc(C(F)(F)F)c1`: the result in experiment [10], in experiment [11], in experiment [12], in experiment [13], in experiment [14] and in experiment [15] was inactive. The outcome in [16], in experiment [17], in [18], in experiment [19] and in [9] was inactive. Also, the AC50 in experiment [7] is 8.73 µM (active); in [8], 14.8 µM (active); in experiment [4] it was 0.183 µM (active); in experiment [5], 0.183 µM (active).
Regarding `COP(=O)(OC)SCn1c(=O)oc2cc(Cl)cnc21`, the call in experiment [1], in [2], in experiment [3] and in experiment [6] was inactive.
Take `CCNc1nc(Cl)nc(NC(C)(C)C#N)n1`: the outcome in experiment [10], in experiment [11], in [13], in experiment [14], in experiment [15] and in experiment [16] was inactive. Also, the outcome in experiment [17], in experiment [18] and in experiment [19] was inactive.
As for `CCCCOC(=O)c1ccccc1C(=O)O`, the compound was called inactive in experiment [1], in experiment [2], in experiment [3] and in [6].
In the case of `CCCOCC(=Nc1ccc(Cl)cc1C(F)(F)F)n1ccnc1`, the half-maximal activity concentration (AC50) in the experiment on DIO1 (gene 1733) was 16.2 µM (active); in experiment [9], 18.2 µM (active); in experiment [4], 0.568 µM (active); in experiment [5], 0.571 µM (active). The compound was classed as inactive in experiment [7] and in [8].
Take `C[N+]1(C)CCCCC1`: the result in experiment [1], in experiment [2], in [3], in [6], in experiment [4] and in experiment [5] was inactive.
Regarding `COP(=O)(OC)OC(Br)C(Cl)(Cl)Br` (stereo not drawn), the half-maximal activity concentration (AC50) is 13.6 µM (active) in [1], 79 µM (active) in experiment [2], 77.9 µM (active) in experiment [6] and 50 µM (active) in experiment [9]. Moreover, the outcome in experiment [3], in [7] and in experiment [8] was inactive.
